Compound activity (PubChem BioAssay)
CHO-K1 Ca PAM: nonselective activator or artifact in parental CHO-K1 calcium assay; ATP EC20, Fluo-8 calcium fluorescence; 0% at ATP EC20, 100% at ATP max; activation, % at 3 µM; 360,000 compounds, 0.02% hits; AID 602247;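 active means activation above the run cutoff, the mean activation of all test compounds plus 3 SD, cut at about 40% in these data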;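 further: peak over basal fluorescence ratio in a 140 s read after ATP addition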
M1 ag parental: M1 agonist counterscreen hit in parental CHO-K1 cells; Fluo-8 calcium fluorescence; scaled to maximal ATP response, vehicle zero; activation, % at 3 µM; 360,000 compounds, 0.48% hits; AID 602248; in the data active means activation above about 15%;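 further: untransfected CHO-K1 host cells lacking M1 receptor as counterscreen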
M1 ag: human M1 muscarinic receptor agonism. P11229. CHO-K1 hM1, Fluo-8 calcium fluorescence, agonist mode; 0% DMSO, 100% acetylcholine EC100. activation, % at 3 µM. 360,000 compounds, 0.33% hits;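 active means activation above the run's mean compound activation plus 3 SD, cut at about 16% in these data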;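 further: peak over basal fluorescence ratio within a 140 s kinetic read after compound addition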
Target sequence (P11229 whole entry, looked up): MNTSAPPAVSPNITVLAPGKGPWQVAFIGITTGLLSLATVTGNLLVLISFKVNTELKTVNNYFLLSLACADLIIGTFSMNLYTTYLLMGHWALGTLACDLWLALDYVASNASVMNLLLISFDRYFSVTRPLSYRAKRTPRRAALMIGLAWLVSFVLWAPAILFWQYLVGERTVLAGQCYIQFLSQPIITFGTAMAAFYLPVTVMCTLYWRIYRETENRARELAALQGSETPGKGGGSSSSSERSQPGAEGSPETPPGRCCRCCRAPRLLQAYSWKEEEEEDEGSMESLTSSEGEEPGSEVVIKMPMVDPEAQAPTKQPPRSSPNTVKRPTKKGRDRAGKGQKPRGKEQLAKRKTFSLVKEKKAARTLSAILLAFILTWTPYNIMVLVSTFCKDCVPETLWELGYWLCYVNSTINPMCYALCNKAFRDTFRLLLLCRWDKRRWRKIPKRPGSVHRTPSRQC
CHO-K1 Ca antag: nonselective inhibitor or artifact in parental CHO-K1 cells. ATP-induced calcium, Fluo-8 fluorescence. inhibition, % at 3 µM. 360,000 compounds, 0.6% hits. AID 602250;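 active means inhibition above a per-plate cutoff, the plate's mean sample inhibition plus 3 SD, cut at about 24% in these data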;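 further: 0% = DMSO plus EC80 ATP and 100% = DMSO alone without ATP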
M1 antag: human CHRM1 antagonism; 360,000 compounds, 1.3% hits; P11229; inhibition, % at 3 µM; CHO-K1 hM1, Fluo-8 calcium fluorescence, ACh EC80 antagonist;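 active means percent inhibition above its own plate's cutoff, namely the mean of that plate's compound wells plus 3 SD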;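 further: peak over basal fluorescence ratio during 140 s after agonist addition; 0% = ACh EC80 plus DMSO and 100% = DMSO alone without agonist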
CHRM1 PAM: positive allosteric modulators of human M1 muscarinic receptor; CHO-K1 hM1, Fluo-8 calcium fluorescence, ACh EC20; 0% = ACh EC20, 100% = maximal ACh; activation, % at 3 µM; 360,000 compounds, 0.088% hits; AID 588819; in the data active means activation above about 19%, passing the limit was not always enough
Starred values were filed as active, the others as inactive. Sampled rows, rich in hits. Any-hit rate of the full collection: about 2.3%.

SMILES	CHO-K1 Ca PAM	M1 ag parental	M1 ag	CHO-K1 Ca antag	M1 antag	CHRM1 PAM
COc1cc(O)c2c(c1)/C=C/C[C@H](O)[C@H](O)C(=O)CCC[C@H](C)OC2=O	4	0	-3	-6	-19	0
COc1ccccc1OCC#CCN1CCCCCC1	-9	0	-6	-1	33*	-15
CC1CCOC(=O)C=CC=CC(=O)OC2CC3OC4C5OC5(C)C(O)CC4(COC(=O)C1O)C2(C)C31CO1 (configuration not stated)	23	1	-2	-15	-19	5
C[N+]12CCC(CC1)C(C(O)(c1ccccc1)c1cccs1)C2 (configuration not stated)	25	2	-8	-13	99*	-23
CN(C)CCSC1c2ccccc2CSc2ccccc21 (configuration not stated)	9	3	-8	-2	99*	-27
Cc1ccccc1CC(=O)N(CCN(C)C)CC1CCCN(Cc2ccccc2F)C1 (configuration not stated)	-9	0	-8	-4	-1	2
C[N+]1(C)C2CCC1CC(OC(=O)c1c[nH]c3ccccc13)C2 (configuration not stated)	26	0	-8	-12	-26	-7
Cc1cccc(-n2c(-c3ccccc3)nc3ccccc3c2=O)n1	3	0	-4	8	-3	9
COc1ccc(C(=O)C2CCCN(CCc3ccccc3)C2)cc1OC (configuration not stated)	-4	0	-11	9	55*	-32
C[N+]1(C)C2CCC1CC(OC(=O)c1ccco1)C2 (configuration not stated)	26	1	-7	-17	3	-4
CC(C)c1oc(=O)cc2c1[C@@H](O)[C@H]1OC(=O)[C@@]3(C)C[C@@H](O)[C@@H](O)[C@@]2(C)C13 (some centres not stated)	-10	0	-2	-11	8	-6
CCN1CCc2ccccc2C1	11	1	-4	-4	-4	3
COC(=O)C1=C(c2ccc(Cl)c(C(F)(F)F)c2)C[C@@H]2CC[C@H]1N2C	8	0	-8	-3	32*	-30
CC(C)OCCCNC(=O)c1c(N)n(Cc2cccs2)c2nc3ccccc3nc12	-5	0	-1	25*	-2	4
CCCCCCn1c(O)c(C=NCCN2CCOCC2)c(=O)[nH]c1=O	10	17*	-8	7	-7	12
COC(=O)C1=C(c2ccc(F)cc2F)C[C@@H]2CC[C@H]1N2C	-3	1	-9	-25	84*	-33
CCN1/C(=C/C=C/C2=[N+](CC)c3ccccc3C2(C)C)C(C)(C)c2ccccc21	-15	437*	460*	95*	100*	-28
CCCCOc1ccc(CN2CCN(CCO)CC2)cc1	1	0	-8	-1	33*	-19
CC1=CC(C)CC(C)OC(=O)CC(c2ccc(O)cc2)NC(=O)C(Cc2c(Br)[nH]c3ccccc23)N(C)C(=O)C(C)NC(=O)C(C)C1 (configuration not stated)	16	2	-2	-14	-28	12
CC(=O)OC1=CC[C@H]2[C@@H]3CC[C@H]4C[C@H](OC(C)=O)[C@@H](OC(C)=O)C[C@]4(C)[C@H]3CC[C@]12C	-9	0	-8	-9	0	-1
CSc1ccccc1C(=O)C1CCCN(Cc2ccncc2)C1 (configuration not stated)	15	3	-7	-14	55*	-23
CC1(C)CSC(=NCc2ccccc2)N1	-14	26*	12	20	16	-16
CC(C)CNC(=O)c1c(N)n(Cc2ccc3c(c2)OCO3)c2nc3ccccc3nc12	14	1	-3	-9	41*	-16
CS(=O)(=O)c1ccc(C2=C(CNC(=O)c3ccncc3)[C@H]3CC[C@@H](C2)N3CCOc2ccccc2)cc1	-5	0	-11	-9	29*	-19
Clc1ccc(CCNCc2ccncc2)c(Cl)c1	0	16*	0	-2	-17	10
COC(=O)C1=C(c2ccc(S(C)(=O)=O)cc2)C[C@@H]2CC[C@H]1N2C(=O)NCc1ccc(C(F)(F)F)cc1	0	0	-13	-7	2	-1
